Inconclusive results are not listed. Calls of active or inactive are those of the source. Unless noted, the call rests on the fitted dose curve; in most records, active means well fitted curve in either direction with a large enough effect (not every such curve was filed as active); inconclusive means small, poorly fitted or top-dose-only effect, or another doubt; inactive means flat fitted curve, though single readings scatter.
Tests used:
[1] = target: Lysosomal acid glucosylceramidase (Homo sapiens) (UniProt P04062); assay: Glucocerebrosidase-p2 (AID 348; in the data active means potency below about 10 µM; further: potency means the concentration at half of the fitted maximal effect); conditions: purified GBA, blue fluorogenic substrate, 40 min
Sequence of Lysosomal acid glucosylceramidase (Homo sapiens) (P04062 whole entry, looked up): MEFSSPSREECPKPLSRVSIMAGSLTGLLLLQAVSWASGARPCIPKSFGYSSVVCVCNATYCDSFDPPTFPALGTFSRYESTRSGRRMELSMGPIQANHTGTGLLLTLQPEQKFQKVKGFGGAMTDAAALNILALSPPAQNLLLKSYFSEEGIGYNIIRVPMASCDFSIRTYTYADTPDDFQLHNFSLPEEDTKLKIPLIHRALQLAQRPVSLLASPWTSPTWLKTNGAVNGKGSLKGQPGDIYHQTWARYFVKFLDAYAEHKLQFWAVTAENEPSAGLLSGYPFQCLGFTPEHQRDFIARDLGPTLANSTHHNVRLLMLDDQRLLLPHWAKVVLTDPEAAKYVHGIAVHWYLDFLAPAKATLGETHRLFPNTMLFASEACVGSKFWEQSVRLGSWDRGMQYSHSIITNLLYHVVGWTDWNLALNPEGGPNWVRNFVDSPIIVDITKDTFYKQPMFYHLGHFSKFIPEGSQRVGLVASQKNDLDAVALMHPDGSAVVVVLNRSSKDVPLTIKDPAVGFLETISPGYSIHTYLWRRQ
Method in brief: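 Compounds titrated from 0.6 nM upwards against 0.2 nM enzyme in pH 5.9 citric acid/KH2PO4, taurocholate, tween-20; blue fluorogenic substrate 80 uM, 40 min room temperature, stopped and read Ex 365/Em 440 for AC50.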

[2] = AP1 Signaling Pathway (AID 357); conditions: ME-180 AP-1-bla reporter, EGF-induced, beta-lactamase ratio, 5 h; at 7.69 µM (top of the series) unless noted;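 further: ME-180 reporter cells stimulated with EGF at its EC50 level; on the % scale 0 is the no-effect control and ±100 the full control effect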
Method in brief: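 Read-out was the 460nm/530nm emission ratio (excitation 405nm) after CCF4 loading for 2.5 hours at room temperature. Cells carried an AP-1-driven beta-lactamase reporter, were stimulated with EC50 EGF plus compound for 5 hours, and AC50 values came from titrations.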

[3] = NFAT Signaling Pathway (AID 444); conditions: Jurkat NFAT-bla M1, carbachol, beta-lactamase ratio, 5 h; at 7.69 µM (top of the series) unless noted;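 further: carbachol stimulus at about its EC50 of 1 µM final; on the % scale 0 is the no-effect control and ±100 the full control effect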
Method in brief: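 Read-out: CCF4 FRET ratio (460 nm/530 nm) after 1 h RT dye loading, used for %activity and AC50 from titration series. Cells: Jurkat NFAT-β-lactamase/M1 line, treated with compound plus 1 uM carbachol for 5 h, 37 °C.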

[4] = Stat Signaling Pathway (AID 446); conditions: ME-180 (cervical carcinoma) SIE beta-lactamase reporter, IL-6 stimulated, 5 h; at 7.69 µM (top of the series) unless noted;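 further: ME-180 cervical cancer cells given 40 pM IL-6 alongside compound; SIE-controlled beta-lactamase reporter measured as 460/530 nm FRET emission ratio; on the % scale 0 is the no-effect control and ±100 the full control effect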
Method in brief: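 IL-6/STAT signaling read in ME-180 cells via an SIE beta-lactamase reporter. Stimulus was 40 pM IL-6 (its AC50) for 5 hrs, so both activation and inhibition register.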

[5] = target: Glucocorticoid receptor (Homo sapiens) (UniProt P04150); assay: GR-GFP Redistribution (AID 450;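 active means compounds whose dose series gives a full or clear partial fitted curve of increased nuclear translocation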; further: potency means the concentration at half of the fitted maximal effect); conditions: U2OS GR-GFP nuclear translocation, laser cytometry, 2 h
Sequence of Glucocorticoid receptor (Homo sapiens) (P04150 whole entry, looked up, the tested form may be a part): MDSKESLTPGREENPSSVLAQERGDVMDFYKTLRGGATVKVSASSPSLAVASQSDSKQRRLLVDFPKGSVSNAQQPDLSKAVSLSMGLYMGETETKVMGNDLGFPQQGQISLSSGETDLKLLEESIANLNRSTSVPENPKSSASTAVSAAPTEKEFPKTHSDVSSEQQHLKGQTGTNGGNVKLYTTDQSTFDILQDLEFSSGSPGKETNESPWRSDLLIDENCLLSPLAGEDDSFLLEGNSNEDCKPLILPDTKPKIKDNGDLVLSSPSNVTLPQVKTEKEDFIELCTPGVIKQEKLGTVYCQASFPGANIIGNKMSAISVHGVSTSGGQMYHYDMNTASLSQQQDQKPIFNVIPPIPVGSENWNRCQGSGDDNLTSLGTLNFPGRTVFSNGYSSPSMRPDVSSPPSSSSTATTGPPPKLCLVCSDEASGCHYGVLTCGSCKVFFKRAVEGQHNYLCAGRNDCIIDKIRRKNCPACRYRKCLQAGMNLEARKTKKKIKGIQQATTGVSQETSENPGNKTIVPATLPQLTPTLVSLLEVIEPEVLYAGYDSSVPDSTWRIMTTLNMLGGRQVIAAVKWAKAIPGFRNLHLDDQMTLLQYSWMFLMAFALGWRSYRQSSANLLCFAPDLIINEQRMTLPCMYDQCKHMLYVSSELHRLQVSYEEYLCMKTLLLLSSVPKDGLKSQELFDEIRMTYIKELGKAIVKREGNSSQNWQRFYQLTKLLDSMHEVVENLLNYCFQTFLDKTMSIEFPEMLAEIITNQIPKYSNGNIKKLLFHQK

[6] = target: Glucocorticoid receptor (Homo sapiens) (UniProt P04150); assay: GR-EFC Redistribution (AID 451; calls by dose curve; further: potency means the concentration at half of the fitted maximal effect); conditions: CHO-K1 GR-EFC translocation, beta-gal luminescence, 2 h
Method in brief: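 Translocation of GR-ED fusion to nuclear EA restores b-gal, read by luminescence after 1 h room-temperature detection. Engineered CHO-K1 biosensor cells, 1,000/well, exposed 2 h at 37 C to titrations up to 46 uM final.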

[7] = target: Mitogen-activated protein kinase 10 (Mus musculus) (UniProt Q61831); assay: JNK3 AlphaScreen Assay (AID 530); conditions: JNK3 lysate, c-Jun phosphorylation; series mostly up to 11.4 µM;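 further: kinase came from lysate of stimulated human HepG2 cells; signal reports phosphorylation of biotinylated GST-cJun 1-79 at Ser73 with 10 µM ATP; on the % scale 0 is the no-effect control and ±100 the full control effect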
Method in brief: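 Room-temperature AlphaScreen kinase assay; pre-activated HepG2 lysate as JNK3 source, biotin-GST-cJun(1-79) substrate, 10 uM ATP, compound 15 min preincubation.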

[8] = target: 3',5'-cyclic-AMP phosphodiesterase 4B (Homo sapiens) (UniProt Q07343); assay: qHTS Assay for Inhibitors of PDE-IV (AID 607; active means well fitted activation curve with a large enough effect in the main read-out, with a control signal flat, not every such curve was filed as active; further: % of control where 0% means no effect); conditions: HEK293 ACTOne CNG channel cells, membrane potential fluorescence; series mostly up to 22.9 µM
Sequence of 3',5'-cyclic-AMP phosphodiesterase 4B (Homo sapiens) (Q07343 whole entry, looked up): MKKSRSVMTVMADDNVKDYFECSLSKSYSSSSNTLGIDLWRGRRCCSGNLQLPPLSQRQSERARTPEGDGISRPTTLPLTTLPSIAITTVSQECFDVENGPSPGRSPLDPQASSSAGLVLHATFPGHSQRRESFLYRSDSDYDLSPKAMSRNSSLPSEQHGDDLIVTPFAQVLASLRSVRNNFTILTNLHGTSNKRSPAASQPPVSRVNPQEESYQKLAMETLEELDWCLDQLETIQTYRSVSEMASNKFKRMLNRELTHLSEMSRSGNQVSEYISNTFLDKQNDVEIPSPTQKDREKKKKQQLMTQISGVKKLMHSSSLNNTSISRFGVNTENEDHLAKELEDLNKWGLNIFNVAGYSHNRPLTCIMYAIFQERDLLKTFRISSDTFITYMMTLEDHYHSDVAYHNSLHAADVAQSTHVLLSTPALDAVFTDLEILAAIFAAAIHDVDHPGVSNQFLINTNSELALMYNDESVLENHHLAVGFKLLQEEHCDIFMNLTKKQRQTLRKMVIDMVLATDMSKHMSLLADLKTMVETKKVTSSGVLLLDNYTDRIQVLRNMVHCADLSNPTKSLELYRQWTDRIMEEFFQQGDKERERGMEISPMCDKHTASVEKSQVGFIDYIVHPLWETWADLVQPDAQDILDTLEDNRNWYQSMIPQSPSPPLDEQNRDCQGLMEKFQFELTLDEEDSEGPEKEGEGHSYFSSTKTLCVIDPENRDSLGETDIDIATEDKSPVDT
Method in brief: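 Live HEK293 cells with a modified cyclic nucleotide-gated (CNG) channel report intracellular cAMP via membrane-potential dye fluorescence (ex 535/em 590 nm). Endogenous PDE-IV was targeted. Compounds were tested at up to 22.9 uM final; RO 20-1724 100 uM served as control.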

NC1(C(=O)OCc2ccccc2)CCCC1
inactive: Potency [1] > 11.4 µM | activity change, negative = inhibition [2] 8.77% | activity change, negative = inhibition [3] -4.79% | activity, negative = inhibition [4] 3.45% | Potency [5] > 46 µM | Potency [6] > 9.22 µM | Potency [7] | Potency [8]

Oc1ccc2ccccc2c1C=NCc1c(O)ccc2ccccc12
inactive: Potency [1] > 11.4 µM | activity change, negative = inhibition [2] -5.07% | activity change, negative = inhibition [3] 12.6% | activity, negative = inhibition [4] -21.2% | Potency [5] > 46 µM | Potency [6] > 9.22 µM | Potency [7] | Potency [8]

CC(=O)Nc1cc(CN2CCCCC2)c(O)c2ncccc12
inactive: Potency [1] > 11.4 µM | activity change, negative = inhibition [2] 4.21% | activity change, negative = inhibition [3] -27.8% | activity, negative = inhibition [4] 6.71% | Potency [5] > 46 µM | Potency [6] > 9.22 µM | Potency [7] | Potency [8]

CC[C@@H](c1ccc2cc(O)ccc2c1)C(C)(C)C(=O)O
inactive: Potency [1] > 11.4 µM | activity change, negative = inhibition [2] -1.38% | activity change, negative = inhibition [3] 8.96% | activity, negative = inhibition [4] 6.79% | Potency [5] > 46 µM | Potency [6] > 9.22 µM | Potency [7] | Potency [8]

Cn1c(=S)c2[nH]c(SCCN3C(=O)c4ccccc4C3=O)nc2n(C)c1=O
inactive: Potency [1] > 11.4 µM | activity change, negative = inhibition [2] 0.578% | activity change, negative = inhibition [3] -4.22% | activity, negative = inhibition [4] 2.07% | Potency [5] > 46 µM | Potency [6] > 9.22 µM | Potency [7] | Potency [8]

C[C@@H](N)/C(N)=N/O
inactive: Potency [1] > 11.4 µM | activity change, negative = inhibition [2] -1.61% | activity change, negative = inhibition [3] 6.7% | activity, negative = inhibition [4] 5.63% | Potency [5] > 46 µM | Potency [6] > 9.22 µM | Potency [7] | Potency [8]

CN(C)CCCN=C(N)N
inactive: Potency [1] > 11.4 µM | activity change, negative = inhibition [2] 11.7% | activity change, negative = inhibition [3] 4.78% | activity, negative = inhibition [4] 2.14% | Potency [5] > 46 µM | Potency [6] > 9.22 µM | Potency [7] | Potency [8]

N=C(N)SCCON1C(=O)c2ccccc2C1=O
inactive: Potency [1] > 11.4 µM | activity change, negative = inhibition [2] 5.96% | activity change, negative = inhibition [3] -3.83% | activity, negative = inhibition [4] -5.8% | Potency [5] > 46 µM | Potency [6] > 9.22 µM | Potency [7] | Potency [8]

O=C(O)c1ccncc1.O=C(O)c1ccncc1.[NH2-].[NH2-].[Pt]
inactive: Potency [1] > 11.4 µM | activity change, negative = inhibition [2] -4.3% | activity change, negative = inhibition [3] 8.19% | activity, negative = inhibition [4] 2.8% | Potency [5] > 46 µM | Potency [6] > 9.22 µM | Potency [7] | Potency [8]

NCCNC[C@H](O)CO
inactive: Potency [1] > 11.4 µM | activity change, negative = inhibition [2] -9.92% | activity change, negative = inhibition [3] 7.58% | activity, negative = inhibition [4] 3.6% | Potency [5] > 46 µM | Potency [6] > 9.22 µM | Potency [7] | Potency [8]

O=C(O)CCCN1CCCCC1
inactive: Potency [1] > 11.4 µM | activity change, negative = inhibition [2] 9.35% | activity change, negative = inhibition [3] 1.19% | activity, negative = inhibition [4] 9.26% | Potency [5] > 46 µM | Potency [6] > 9.22 µM | Potency [7] | Potency [8]

O=C(O)C[C@@H](C(=O)O)c1ccccc1[N+](=O)[O-]
inactive: Potency [1] > 11.4 µM | activity change, negative = inhibition [2] 10.5% | activity change, negative = inhibition [3] 13% | activity, negative = inhibition [4] 6.64% | Potency [5] > 46 µM | Potency [6] > 9.22 µM | Potency [7] | Potency [8]

O=C(O)CSc1ccccc1C(=O)O
inactive: Potency [1] > 11.4 µM | activity change, negative = inhibition [2] 9.97% | activity change, negative = inhibition [3] -5.26% | activity, negative = inhibition [4] -2.73% | Potency [5] > 46 µM | Potency [6] > 9.22 µM | Potency [7] | Potency [8]

COc1ccc2c(c1)CCc1c(-c3noc4c3CCc3cc(OC)ccc3-4)noc1-2
inactive: Potency [1] > 11.4 µM | activity change, negative = inhibition [2] -10.7% | activity change, negative = inhibition [3] -3.27% | activity, negative = inhibition [4] 2.75% | Potency [5] > 46 µM | Potency [6] > 9.22 µM | Potency [7] | Potency [8]

N=C(CC(=O)Nc1ccccn1)c1ccccc1
inactive: Potency [1] > 11.4 µM | activity change, negative = inhibition [2] 3.96% | activity change, negative = inhibition [3] 28.4% | activity, negative = inhibition [4] 5.02% | Potency [5] > 46 µM | Potency [6] > 9.22 µM | Potency [7] | Potency [8]
